Our source for the XTT viability, phenotypic severity score and drug effect values is the supplement of paper PMC6805474.

The subject of assay [1] is Schistosoma mansoni schistosomula (LE). The assay can be described thus: XTT viability relative to DMSO control; higher = more viable (less active). The note with it: 72 h; 10 µM. The method, then: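 XTT/PMS was then added for a further 24 h (72 h total) and A450 was read. % viability = (sample - heat-killed control)/(DMSO control - heat-killed control) x 100, from duplicate wells in two independent experiments.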
In general terms: Formazan colour is commonly taken as a measure of viable cells.

Assay [2] deals with Schistosoma mansoni schistosomula (NMRI). The assay can be described thus: phenotypic severity score (0-4); higher = more antischistosomal effect, active = 2 or more. The note with it: 10 µM.
The test system of assay [3] is Schistosoma mansoni schistosomula (Liberian). The assay can be described thus: drug effect (1 - score/DMSO control score) (fraction); higher = more antischistosomal effect, active = 0.5 or more; extreme values may be limits of the assay. The note with it: 10 µM. A digest of the protocol: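 Drug effect was calculated by comparing the mean score of the test wells with the mean score of the DMSO wells, and any negative value was set to zero. Duplicate wells of 50 Liberian-strain S. mansoni schistosomula, mechanically transformed from cercariae and pre-incubated at least 12 h, received 10 µM compound in Medium 199 with 5% FCS at 37 °C, 5% CO2, with 0.1% DMSO in the comparison wells. Visual scoring at 10× took place at 24, 48 and 72 h on a quarter-point scale from 3 (normal) to 0 (dead), and a plate counted only if its DMSO wells averaged at least 2.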
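Wherever phenotypic severity score (0-4) is given: visual microscopic scoring of shape, motility and density changes versus 0.5% DMSO solvent controls, one point per descriptor, degeneracy or death scored 4, mean of duplicate wells.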

In the case of `Cn1ccnc1CNCCS(=O)(=O)c1cccc(Nc2ccc(-c3cccc(F)c3)cn2)c1`, the XTT viability in assay [1] came out at 114%. Further, the phenotypic severity score in assay [2] (24 h), in assay [2] (48 h) and in assay [2] (72 h) was 0 (inactive) throughout. The values for the drug effect in assay [3] (24 h), in assay [3] (48 h) and in assay [3] (72 h) were 0.1 (inactive), 0.0556 (inactive) and 0.125 (inactive), respectively.

`Cc1cc(Nc2ccc(C(F)(F)F)cc2)n2ccnc2n1`: in assay [1], the XTT viability turned out to be 71.7%. Moreover, the phenotypic severity score in assay [2] (24 h), in assay [2] (48 h) and in assay [2] (72 h) was 0 (inactive) each time. The drug effect in assay [3] (24 h) was 0.0909 (inactive); in assay [3] (48 h) it was 0.15 (inactive); in assay [3] (72 h) it was 0.158 (inactive).

For the compound `CCN(CC)S(=O)(=O)c1ccc(Cl)c(C(=O)Nc2ccc3nc(C)sc3c2)c1`, the XTT viability in assay [1] was determined as 87.9%. Also, the phenotypic severity score is 1 (inactive) in assay [2] (24 h), 0 (inactive) in assay [2] (48 h) and 0 (inactive) in assay [2] (72 h). Further, the drug effect in assay [3] (24 h) is 0.05 (inactive); in assay [3] (48 h) it was 0.027 (inactive); in assay [3] (72 h), 0.111 (inactive).

Consider `O=S(=O)(c1ccc(Cl)cc1)N1CCN(C(=S)NCc2ccco2)CC1`, for which, in assay [1], the XTT viability worked out at 75.2%. Also, the figures for the phenotypic severity score in assay [2] (24 h), in assay [2] (48 h) and in assay [2] (72 h) were 1 (inactive), 0 (inactive) and 0 (inactive), respectively. Also, the values for the drug effect in assay [3] (24 h), in assay [3] (48 h) and in assay [3] (72 h) were 0.05 (inactive), 0.0811 (inactive) and 0.111 (inactive), respectively.

Take `CN1CCN(CCCOc2ncc(Nc3ncc(-c4ccc(C(F)(F)F)c(F)c4)nc3C(N)=O)cn2)CC1`: the XTT viability in assay [1] was found to be 5.2%. Also, the phenotypic severity score in assay [2] (24 h), in assay [2] (48 h) and in assay [2] (72 h) was 3 (active) throughout. Also, the drug effect in assay [3] (24 h), in assay [3] (48 h) and in assay [3] (72 h) was 1 (active) throughout.

On to `COc1ccc(C2=NN(C3CCCCCC3)C(=O)[C@@H]3CC=CC[C@H]23)cc1OCCCCOc1ccc(-c2nn[nH]n2)cc1`, for which, in assay [1], the XTT viability stood at 31%. Besides, the phenotypic severity score was 2 (active) in assay [2] (24 h), 0 (inactive) in assay [2] (48 h) and 0 (inactive) in assay [2] (72 h). Also, the drug effect in assay [3] (24 h) is 0.35 (inactive); in assay [3] (48 h), 0.568 (active); in assay [3] (72 h), 0.667 (active).

Take `O=C(C1CCN(c2cc(-n3cccc3)ncn2)CC1)N1CCc2ccccc2C1`: in assay [1], the XTT viability came out at 96.4%. Also, the figures for the phenotypic severity score in assay [2] (24 h), in assay [2] (48 h) and in assay [2] (72 h) were 0 (inactive), 0 (inactive) and 1 (inactive), respectively. The values for the drug effect in assay [3] (24 h), in assay [3] (48 h) and in assay [3] (72 h) were 0.05 (inactive), 0.111 (inactive) and 0.333 (inactive), respectively.

As for `CCC(Sc1nc2ccccc2o1)C(=O)Nc1nnc(C)s1` (stereo not given), the XTT viability in assay [1] is 82.8%. Moreover, the phenotypic severity score in assay [2] (24 h), in assay [2] (48 h) and in assay [2] (72 h) was 0 (inactive) throughout. Moreover, the drug effect was 0.1 (inactive) in assay [3] (24 h), 0.111 (inactive) in assay [3] (48 h) and 0.312 (inactive) in assay [3] (72 h).

With `CC(=O)Oc1ccccc1C(=O)Nc1ncc([N+](=O)[O-])s1`, in assay [1], the XTT viability is 102%. The phenotypic severity score was 2 (active) in assay [2] (24 h), 4 (active) in assay [2] (48 h) and 4 (active) in assay [2] (72 h). Also, the drug effect in assay [3] (24 h) is 0.2 (inactive); in assay [3] (48 h), 0.297 (inactive); in assay [3] (72 h), 0.556 (active).

`CC(C)=CCC/C(C)=C\CNCCNC1C2CC3CC(C2)CC1C3` (stereo not given): the XTT viability in assay [1] is 13.5%. Further, the phenotypic severity score in assay [2] (24 h), in assay [2] (48 h) and in assay [2] (72 h) was 4 (active) in each case. Besides, the drug effect in assay [3] (24 h), in assay [3] (48 h) and in assay [3] (72 h) was 1 (active) throughout.

On to `COC(=O)c1c(NC(=O)c2c(F)c(F)c(F)c(F)c2F)sc2c1CCCCC2`, for which the XTT viability in assay [1] amounted to 0.615%. In addition, the figures for the phenotypic severity score in assay [2] (24 h), in assay [2] (48 h) and in assay [2] (72 h) were 2 (active), 4 (active) and 4 (active), respectively. Moreover, the drug effect in assay [3] (24 h), in assay [3] (48 h) and in assay [3] (72 h) was 1 (active) each time.

Take `O=C(NCCc1ccn(-c2ccccc2)n1)C1CCCCC1`: the XTT viability in assay [1] came out at 74.1%. Further, the phenotypic severity score in assay [2] (24 h), in assay [2] (48 h) and in assay [2] (72 h) was 0 (inactive) in each case. In addition, the drug effect in assay [3] (24 h) is 0.136 (inactive); in assay [3] (48 h), < 0 (inactive); in assay [3] (72 h), 0.0526 (inactive).

Turning to `O=C(Nc1nc(-c2ccccn2)cs1)C1CC1c1ccccc1F` (stereo not given), the XTT viability in assay [1] came out at 71.7%. The phenotypic severity score in assay [2] (24 h), in assay [2] (48 h) and in assay [2] (72 h) was 0 (inactive) throughout. In addition, the drug effect was 0.182 (inactive) in assay [3] (24 h), 0.3 (inactive) in assay [3] (48 h) and 0.127 (inactive) in assay [3] (72 h).

For `COc1ccc(C2CC(c3cccs3)=NN2C(=O)c2ccco2)cc1OC` (stereo not given), the XTT viability in assay [1] came to 65.7%. The phenotypic severity score in assay [2] (24 h), in assay [2] (48 h) and in assay [2] (72 h) was 0 (inactive) each time. Besides, the drug effect in assay [3] (24 h) was 0.1 (inactive); in assay [3] (48 h), 0.135 (inactive); in assay [3] (72 h) it was 0.167 (inactive).

`O=C(C(Cc1c[nH]c2ccccc12)NS(=O)(=O)c1ccc(Cl)cc1)N1CCCCC1` (stereo not given): in assay [1], the XTT viability is 96.4%. Besides, the phenotypic severity score in assay [2] (24 h), in assay [2] (48 h) and in assay [2] (72 h) was 0 (inactive) each time. Further, the values for the drug effect in assay [3] (24 h), in assay [3] (48 h) and in assay [3] (72 h) were 0.05 (inactive), 0.0811 (inactive) and 0.111 (inactive), respectively.

On to `Cc1cc(C(=O)Nc2ccc(-c3ccccc3)cc2)no1`, for which the XTT viability in assay [1] amounted to 90.7%. Also, the phenotypic severity score in assay [2] (24 h), in assay [2] (48 h) and in assay [2] (72 h) was 0 (inactive) each time. Besides, the drug effect in assay [3] (24 h) is 0.1 (inactive); in assay [3] (48 h), 0.0811 (inactive); in assay [3] (72 h) it was 0.111 (inactive).

For the compound `CC1CCCN(C(=O)C(C)Nc2cc(Cl)ccc2N2CCOCC2)C1` (stereo not given), in assay [1], the XTT viability is 137%. The phenotypic severity score in assay [2] (24 h), in assay [2] (48 h) and in assay [2] (72 h) was 0 (inactive) in each case. The figures for the drug effect in assay [3] (24 h), in assay [3] (48 h) and in assay [3] (72 h) were 0.15 (inactive), 0.222 (inactive) and 0.375 (inactive), respectively.

In the case of `NCC(c1cccs1)S(=O)(=O)c1ccccc1` (stereo not given), the XTT viability in assay [1] was 45.2%. For the same compound, the phenotypic severity score in assay [2] (24 h) is 1 (inactive); in assay [2] (48 h), 1 (inactive); in assay [2] (72 h), 2 (active). The figures for the drug effect in assay [3] (24 h), in assay [3] (48 h) and in assay [3] (72 h) were 0.15 (inactive), 0.05 (inactive) and 0.0556 (inactive), respectively.

Take `CN1CCC(c2cc(-c3ccncc3)c(-c3ccc(F)cc3)[nH]2)CC1`: in assay [1], the XTT viability was found to be 94.6%. Also, the phenotypic severity score in assay [2] (24 h), in assay [2] (48 h) and in assay [2] (72 h) was 0 (inactive) each time. Also, the drug effect is < 0 (inactive) in assay [3] (24 h), 0.0556 (inactive) in assay [3] (48 h) and 0.111 (inactive) in assay [3] (72 h).

On to `Cc1[nH]c2cc(F)cc(F)c2c(=O)c1-c1ccc(Oc2ccc(OC(F)(F)F)cc2)cc1`, for which the XTT viability in assay [1] was determined as 74.6%. In addition, the phenotypic severity score is 2 (active) in assay [2] (24 h), 4 (active) in assay [2] (48 h) and 4 (active) in assay [2] (72 h). Moreover, the drug effect in assay [3] (24 h) was 0.45 (inactive); in assay [3] (48 h), 0.778 (active); in assay [3] (72 h), 0.75 (active).
